Test results: PubChem BioAssay (NCI)
The panel holds about 83,000 compounds, 20% with a hit somewhere; the sample as a whole holds those more often.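 Single-dose data. Exposure time 48 hours. Values below 10 considered active.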 Unmarked numbers belong to inactive results. Calls of active or inactive are those of the source.

Columns and labels:
Experiment in all cases: NCI-60 one-dose screen, 48 h (100 = growth as untreated, 0 = no growth, -100 = all killed)
[1] = system: SR leukemia; conditions: 10 µM unless noted
[2] = system: RPMI-8226 leukemia; conditions: 10 µM unless noted
[3] = system: OVCAR-8 ovarian; conditions: 10 µM unless noted
[4] = system: OVCAR-5 ovarian; conditions: 10 µM unless noted
[5] = system: OVCAR-4 ovarian; conditions: 10 µM unless noted
[6] = system: SK-OV-3 ovarian; conditions: 10 µM unless noted
[7] = system: IGROV1 ovarian; conditions: 10 µM unless noted
[8] = system: OVCAR-3 ovarian; conditions: 10 µM unless noted
[9] = system: HS 578T breast; conditions: 10 µM
[10] = system: NCI/ADR-RES ovarian; conditions: 10 µM unless noted
[11] = system: T-47D breast; conditions: 10 µM unless noted
[12] = system: BT-549 breast; conditions: 10 µM unless noted
[13] = system: MDA-MB-435 melanoma; conditions: 10 µM unless noted
[14] = system: SW-620 colon; conditions: 10 µM unless noted
[15] = system: MCF7 breast; conditions: 10 µM unless noted
[16] = system: HCT-116 colon; conditions: 10 µM unless noted
[17] = system: HCC-2998 colon; conditions: 10 µM unless noted
[18] = system: KM12 colon; conditions: 10 µM unless noted

| Compound | growth [1] | growth [2] | growth [3] | growth [4] | growth [5] | growth [6] | growth [7] | growth [8] | growth [9] | growth [10] | growth [11] | growth [12] | growth [13] | growth [14] | growth [15] | growth [16] | growth [17] | growth [18] |
| --- | --- | --- | --- | --- | --- | --- | --- | --- | --- | --- | --- | --- | --- | --- | --- | --- | --- | --- |
| O=C(Nc1ccc2[nH]c3ccccc3c2c1)c1ccccc1Cl | 17.6% | 67.5% | 72.4% | 82.4% | 101% | 50.5% | 50.1% | 50.9% | 70.6% | 18.8% | 43.7% | 61.2% | -53.1% (active) | 28.2% | 21.8% | 25.4% | 64.3% | 24.4% |
| C/C(=N\OC(=O)Nc1ccccc1)c1ccccc1 | 81.5% | 99.1% | 106% | 98.4% | 92.9% | 115% | 106% | 108% | 85.1% | 107% | 104% | 99.9% | 95.1% | 98.2% | 95% | 105% | 117% | 107% |
| Clc1ccc(Nc2ncnc3c2sc2ncccc23)cc1 | 10.4% | 38.2% | 12.2% | 58.2% | 85.4% | 28.6% | 66.2% | 56.6% | 86.8% | 19.1% | 33.5% | 49.1% | 36.2% | 46.6% | 19.5% | 28% | 61.9% | 56.2% |
| N#Cc1nc(-c2ccc(Cl)cc2)cc(-c2ccc(Nc3nc(N4CCCCC4)nc(N4CCCCC4)n3)cc2)c1N | 105% | 111% | 96.5% | 113% | 110% | 90.9% | 91.4% | 105% | 94.1% | 102% | 100% | 99.2% | 106% | 99.3% | 99.6% | 102% | 112% | 107% |
| Fc1ccc2c(CN3CCO[C@H](COc4cccc(Cl)c4)C3)c[nH]c2c1 | 37.3% | 12.5% | 33.3% | 85.8% | 71.2% | 85.7% | 63% | 36.7% | 64.8% | 47.3% | 37.5% | 57.7% | 50% | 59.7% | 20.3% | 28.8% | 96.9% | 38.9% |
| Cc1cc(C)c2c(n1)sc1c(Nc3ccc(OCc4ccccc4)cc3)ncnc12 | 95.5% | 95.1% | 104% | 109% | 107% | 106% | 97.5% | 100% | 108% | 100% | 95.7% | 102% | 107% | 101% | 93.2% | 103% | 96.1% | 94.2% |
| COc1cc2cc(C(=O)Nc3ccccc3)c(N)nc2cc1OC | -35.8% (active) | -21.2% (active) | -44.8% (active) | 73% | 22.3% | 23% | -11.7% (active) | 27.8% | 36.2% | -29.1% (active) | -28% (active) | 69.9% | -84.2% (active) | -68% (active) | -88.4% (active) | -80.2% (active) | -83.4% (active) | -52% (active) |
| CCOC(=O)c1ccccc1SC(C[N+](=O)[O-])c1ccccc1 (stereo not given) | 38.2% | -41.5% (active) | 85.8% | 100% | 89.1% | 117% | 72.1% | 104% | 104% | 112% | 60.6% | 88.4% | -58.1% (active) | 55.8% | 1.05% (active) | 3.98% (active) | 8.62% (active) | 91.6% |
| O=C(/C=C/c1ccccc1)C(Br)C(Br)c1ccccc1 (stereo not given) | -28% (active) | -42.2% (active) | -20.7% (active) | 38.3% | 13% | 86.1% | -45.5% (active) | -31.1% (active) | 100% | 39.7% | -36.6% (active) | -60.8% (active) | -68.7% (active) | -53.1% (active) | -48.3% (active) | -94.2% (active) | 51.8% | 8.19% (active) |
| CCCCNCC(O)c1cc2c(Cl)cc(Cl)cc2c2cc(C(F)(F)F)ccc12 (stereo not given) | -68% (active) | -38.8% (active) | -56% (active) | -81.2% (active) | -89.7% (active) | -22.8% (active) | -65.2% (active) | -91.1% (active) | -51.6% (active) | -64% (active) | -74.6% (active) | 11.9% | -52.7% (active) | -68.2% (active) | -83.5% (active) | -91.7% (active) | -72% (active) | -89.4% (active) |
| CC(=O)c1c(C)nc(-c2cc(C)cc(Cl)c2)nc1-c1cccc(Oc2ccccc2)c1 | 10.1% | 46.4% | 91.8% | 107% | 85.1% | 84% | 77.7% | 38.6% | 59.8% | 25.1% | 72.3% | 64.3% | -4.76% (active) | 25.7% | 43.5% | 30.5% | 77.6% | 30.7% |
| CCOC(CN1CCN(CC(C)C(=O)c2ccccc2)CC1)c1ccccc1 (stereo not given) | 99.3% | 88.8% | 104% | 110% | 93.4% | 105% | 104% | 112% | 115% | 106% | 92.8% | 115% | 102% | 106% | 80.6% | 109% | 115% | 104% |
| Nc1c(C(=O)c2ccc(Br)cc2)sc2nc3c(cc12)CCCC3 | 65.3% | 94.6% | 98.7% | 88% | 105% | 106% | 108% | 95.4% | 109% | 85.7% | 101% | 89.4% | 49.9% | 105% | 88.4% | 98.5% | 99.6% | 75.4% |
| O=C(Cn1nncc1CN1C(=O)CSC1=O)Nc1ccc(F)cc1 | 124% | 104% | 108% | 107% | 103% | 90.8% | 102% | 107% | 97.6% | 97.6% | 97.8% | 98.8% | 100% | 98.8% | 94.6% | 101% | 96.2% | 106% |
| COc1ccc(C(=O)C(C#N)c2cc(OC)c(OC)c(OC)c2)cc1 (stereo not given) | 71.5% | 96.7% | 93% | 106% | 102% | 105% | 110% | 111% | 105% | 108% | 98.3% | 98.3% | 101% | 107% | 99.6% | 97.5% | 100% | 115% |
| COc1cccc(/C=N/N=C(N)N)c1 | 93% | 104% | 100% | 89.7% | 91.5% | 111% | 107% | 105% | 113% | 103% | 97.5% | 114% | 114% | 98% | 100% | 99.9% | 107% | 96.4% |
| COc1cccc2nc(Nc3cccc(NC(=O)c4ccc(N5CCN(C)CC5)c(C(F)(F)F)c4)c3)ccc12 | -7.69% (active) | 7.17% (active) | 30.7% | 61.5% | 39.5% | 81.7% | 28.6% | 29.6% | 32.6% | 43.9% | 36.7% | 67% | 19.9% | -33.3% (active) | -12.9% (active) | 6.56% (active) | -7.74% (active) | -7.59% (active) |
| O=C(OCc1ccc2c(Br)cc(Br)c(O)c2n1)c1cc2ccccc2[nH]1 | 3.2% (active) | -25.2% (active) | -23.7% (active) | -85.4% (active) | -21.2% (active) | 68.8% | -91.5% (active) | -80.8% (active) | -4.51% (active) | -55.2% (active) | -69.5% (active) | -84.3% (active) | -80.6% (active) | -69.2% (active) | -35.5% (active) | -72.9% (active) | -77.7% (active) | -19% (active) |
| CCCCN(CCCC)CCCN=c1nc2c(c(N)n1-c1ccccc1)c(=S)n(-c1ccccc1)c(=S)n2-c1ccccc1 | -65.2% (active) | -53.4% (active) | -36.1% (active) | -60.2% (active) | -82% (active) | -86.5% (active) | -70.9% (active) | -100% (active) | -64.6% (active) | -71.1% (active) | -62.1% (active) | -90.6% (active) | -100% (active) | -100% (active) | -88.1% (active) | -25% (active) | -91.5% (active) | -100% (active) |
| Cc1ccc(S(=O)(=O)NC(CCC(=O)Nc2ccc(Cl)cc2)C(=O)Nc2ccc(Cl)cc2)cc1 (stereo not given) | -18.2% (active) | 13.5% | 39.2% | 67.8% | 26.3% | 26.2% | 34.6% | 7.96% (active) | 29.8% | 39.6% | 16.5% | 27.3% | 38.4% | 31.1% | 30% | 23.8% | 23.5% | 12.8% |
